# PubChem BioAssay AID624300 (Southern Research Specialized Biocontainment Screening …, 2012)
# In all, about 2,400 compounds went through this assay and about 360 (15%) were called active.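 How the source made its calls: active means viability falls under 70% at one or more tested concentrations, taken as toxicity; inactive means viability stays over 70% at every dose.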 Not all results are given here. A call without a number means that no potency is given here. Potency and affinity values are given separately.
# Assay: viability loss in HeLa cells – cytotoxicity control for MgcRacGAP inhibitor project, dose response (AID 624300)
# Details: CellTiter-Glo luminescence, 24 h; series mostly up to 100 µM
row,SMILES,outcome
1,COC(=O)CC1SC(=O)NC1=Nc1ccc(O)cc1 (stereo not drawn),inactive
2,S=c1[nH]c2ccccc2n2c(=S)[nH]nc12,inactive
3,O=C(CNC(=O)c1cccs1)N/N=C/c1ccc(O)cc1O,inactive
4,COc1ccc(N2CCN(C(CNS(=O)(=O)c3cccs3)c3cccnc3)CC2)cc1 (stereo not drawn),inactive
5,O=C1Nc2ccccc2C1=Nc1ccc2[nH]c3ccccc3c2c1,inactive
6,COc1ccc(CN(C)CC(=O)Nc2ccc(Cl)cc2C(F)(F)F)c(OC)c1,inactive
7,O=S(=O)(O)c1cc(O)c2ccc(Nc3ccccc3)cc2c1,inactive
8,O=S(=O)(O)c1ccc(O)c2cc(Nc3ccccc3)ccc12,inactive
9,CCOc1ccccc1Oc1cn[nH]c1-c1ccc(O)cc1O,inactive
10,COc1cc(CNc2ccc3[nH]c(=O)[nH]c3c2)ccc1OCc1cccc(C)c1,inactive
11,CCOc1cc(/C=N/NC(=O)c2c(-c3ccccc3)noc2C)ccc1O,inactive
12,O=C1/C(=C/c2ccc(O)c(O)c2)Oc2cc(O)ccc21,inactive
13,O=C1ON=C(c2ccccc2)/C1=C/c1ccco1,inactive
14,COc1cc(/C=C2\Oc3cc(O)ccc3C2=O)ccc1O,inactive
15,COc1cc(/C=C2/C(=O)NN(c3ccc(Cl)cc3)C2=O)cc(Br)c1O,inactive
16,COC(=O)C1=C(O)/C(=C\c2ccc(O)c(OC)c2)N=C1C,inactive
17,O=[N+]([O-])c1cccc(S(=O)(=O)N/N=C/c2ccc(O)cc2)c1,inactive
18,COc1cc(/C=C/CN2CCC(Oc3ccc(C(=O)N4CCCC4)cc3)CC2)ccc1O,inactive
19,Nc1ccc(N2CCN(c3ccc(F)cc3)CC2)cc1,inactive
20,c1ccc(CNc2ccc(N3CCOCC3)cc2)cc1,inactive
21,COc1ncnc2c1ncn2CCCNc1ccc(C)c(C)c1,inactive
22,O=C(O)c1ccc(N/N=C/c2c[nH]c3ccccc23)cc1,inactive
23,Cc1cc(C)nc(N/N=C/c2c[nH]c3ccccc23)n1,inactive
24,Cc1[nH]c2ccccc2c1/C=N/Nc1nncn1N,inactive

row,SMILES,outcome
1,C/C(=N\Nc1nc2ccccc2[nH]1)c1cccs1,inactive
2,O=c1cc(CN2CCOCC2)c2ccc(O)c(O)c2o1,inactive
3,COc1cc(/C=N/NC(=O)Cn2nnc3ccccc32)ccc1O,inactive
4,O=C(Nc1ccc(O)cc1)c1cc2ccccc2c(=O)s1,inactive
5,CC[N+](CC)(CC)CCCCOc1ccc2c(c1)C(=O)c1cc(OCCCC[N+](CC)(CC)CC)ccc1-2,inactive
6,FC(F)(F)c1cccc(N2CCC(N=CN3CCCCCC3)=N2)c1,inactive
7,Oc1ccc(C=NNc2ccccn2)c(O)c1,inactive
8,Oc1ccc(/C=N/Nc2ccc(C(F)(F)F)cn2)cc1,inactive
9,Oc1cccc(Nc2ccccc2)c1,inactive
10,Nc1ccc(Nc2ccccc2)c(Cl)c1,inactive
11,CCOc1cc(/C=N/NC(=O)c2ccc(NC(=O)C3CC3)cc2)ccc1O,inactive
12,O=C(CCN1CCCCCC1)Nc1ccc2c(c1)OCCO2,inactive
13,C/C(CC(=O)Nc1ccc(N(C)C)cc1)=N\NC(=O)c1ccc([N+](=O)[O-])cc1,inactive
14,O=C(Nc1ccc(O)cc1)c1cccc(Oc2ccc([N+](=O)[O-])cc2)c1,inactive
15,O=C(CNC(=O)c1ccco1)N/N=C/c1ccc(O)cc1O,inactive
16,Cc1ccc(OC(=S)Nc2ccc(O)cc2)cc1,inactive
17,COc1cc(/C=N/NC(=O)c2cc3ccccc3[nH]2)ccc1O,inactive
18,COc1ccc(/C=N/Nc2nc3ccccc3s2)cc1O,inactive
19,COc1cc(/C=N/Nc2nc(C)cc(=O)[nH]2)ccc1O,inactive
20,Cc1ccsc1/C=N/Nc1nc2ccccc2[nH]1,inactive
21,CCC(=Nc1ccc(N)cc1)C1=C(O)C(C(=O)OC)C(C)(C)CC1=O (stereo not drawn),inactive
22,COc1ccc(OC)c(CN2CCN(Cc3ccc(OC)c(OC)c3OC)CC2)c1,inactive
23,CC1CC(C)(C)N(C(=O)CN2CCN(C)CC2)c2ccccc21 (stereo not drawn),inactive
24,COc1ccccc1-n1c(=O)c2c3c(sc2n2c(=S)[nH]nc12)CCC3,inactive

row,SMILES,outcome
1,Oc1ccc(/C=N/Nc2ncnc3c2ncn3Cc2ccccc2)cc1O,inactive
2,O=[N+]([O-])c1cccc(CN2CCN(c3cccc4[nH]ccc34)CC2)c1,inactive
3,COc1ccccc1/C=C(/C(=O)OCC(=O)Nc1ccc(N(C)C)cc1)c1ccccc1,inactive
4,COc1ccc(S(=O)(=O)N2CCC(N3CCN(c4ccccc4OC)CC3)CC2)cc1,inactive
5,Cc1cccc(CN2CCN(Cc3ccco3)CC2)c1,inactive
6,COc1ccc(NCc2cc3ccccc3[nH]c2=O)cc1,inactive
7,Nc1[nH]c2cc([N+](=O)[O-])ccc2c1-c1ccccn1,inactive
8,CN(C)c1ccc(NC(=O)COC(=O)CNC(=O)c2cccs2)cc1,inactive
9,Cc1cc(OCCCN2CCN(Cc3ccccc3)CC2)ccc1[N+](=O)[O-],inactive
10,Cc1c(N=C2NC(=O)/C(=C/c3ccc(O)cc3)S2)c(=O)n(-c2ccccc2)n1C,inactive
11,O=C(CSc1ccc2ccccc2n1)N/N=C/c1ccc(O)cc1,inactive
12,O=C(CCN1CCN(C(c2ccccc2)c2ccccc2)CC1)N/N=C/c1ccc(O)cc1,inactive
13,CCCOC(=O)c1ccc(O)c(OC)c1,inactive
14,O=C(C1CCN(Cc2cc(Cl)ccc2O)CC1)N1CCN(Cc2ccccc2)CC1,inactive
15,COc1ccc(NC(C)c2cc(Cl)ccc2O)cc1 (stereo not drawn),inactive
16,COc1ccc(/C=C2\C(=O)NC(=O)c3ccccc32)cc1OC,inactive
17,COc1cccc(CNc2ccc(N3CCC(C)CC3)cc2)c1OC,inactive
18,COc1cc(/C=N/NC(=O)/C(=C\c2ccc3c(c2)OCO3)NC(=O)c2ccccc2)ccc1O,inactive
19,COc1ccc(C(=O)N/N=C/c2ccc(N3CCOCC3)s2)cc1OC,inactive
20,COc1cc(/C=N/NC(=O)C(=O)NCC2CCCO2)ccc1O (stereo not drawn),inactive
21,Cc1cc(C)c(S(=O)(=O)Nc2ccc(O)cc2)c(C)c1,inactive
22,COc1ccc(NC(=S)Nc2cccc3ccccc23)cc1OC,inactive
23,O=C(Nc1ccccn1)c1ccc2ccccc2c1O,inactive
24,O=C(Nc1ccc(O)cc1)c1ccc(C(=O)c2ccccc2)o1,inactive

row,SMILES,outcome
1,CCCCNc1nc(=S)[nH]c2cc(OC)c(OC)cc12,inactive
2,COc1ccc(CCNc2nc(=S)[nH]c3cc(OC)c(OC)cc23)cc1OC,inactive
3,CC(=O)CC(=O)Nc1ccc(Nc2ccccc2)cc1,inactive
4,COCCCn1c(=S)[nH]c2sc3c(c2c1=O)CCCC3,inactive
5,Cc1cc(OCCCCCN2CCCC2)ccc1Cl,inactive
6,CCOc1ccc(OCCOCCN2CCCC2)cc1,inactive
7,CN(C)CCCn1c(SCc2ccc(Cl)cc2)nnc1-c1ccncc1,inactive
8,N#CCCN1CCN(CCC#N)c2ccccc21,inactive
9,C/C(CC(=O)Nc1ccc(N(C)C)cc1)=N\NC(=O)c1ccc(F)cc1,inactive
10,Cn1cccc1/C=C1\SC(=Nc2ccc(O)cc2)NC1=O,inactive
11,O=C(c1ccccc1F)N1CCN(Cc2ccc3c(c2)OCO3)CC1,inactive
12,Cc1ccccc1CN1CCN(C(=O)c2cccc3ccccc23)CC1,inactive
13,Cc1[nH]c2ccccc2c1/C=N\NC(=O)CNc1ccc2c(c1)OCO2,inactive
14,COc1ccccc1N=NNc1ccccc1OC,inactive
15,COCCNCCOCCOc1ccc(Cl)c(C)c1,inactive
16,Cc1cc(C)c(C)c(OCCNCc2ccccc2)c1,inactive
17,COCCCNCCCCOc1c(Cl)cc(C)cc1Br,inactive
18,c1ccc(CN2CCN(CCOCCOc3ccc4c(c3)CCC4)CC2)cc1,inactive
19,CC(=O)Nc1ccc(Oc2nc(-c3ccccn3)nc3ccccc23)cc1,inactive
20,Cc1ccc(CCC(=O)Nc2ccc(N(C)C)cc2)o1,inactive
21,Cc1cc(C(=O)NNC(=O)/C=C/c2ccco2)c(C)o1,inactive
22,COc1cc(/C=C/C(=O)OCC(=O)NCC2CCCCC2)ccc1O,inactive
23,COc1ccc(/C=N/Nc2nc(N3CCCC3)nc(N3CCCC3)n2)cc1O,inactive
24,S=C(c1ccccc1)N1CCN(c2ccccc2)CC1,inactive

row,SMILES,outcome
1,C=CCn1c(SCC(C)=O)nnc1-c1cc(-c2ccccc2)sc1N,inactive
2,CCOC(=O)c1oc2cc(O)cc(C)c2c1C,inactive
3,CCn1c(=S)[nH]c2sc3c(c2c1=O)CCCC3,inactive
4,COc1ccc(NCc2cccnc2)cc1,inactive
5,CC(=O)Nc1cccc2cc(O)ccc12,inactive
6,Cc1cc(Oc2ccc(-c3ccccc3)cc2)n2ncnc2n1,inactive
7,CC(=O)c1ccc(NC(=S)Nc2ccc3[nH]c(=O)[nH]c3c2)cc1,inactive
8,COc1cc(C=NNC(=O)c2ccccc2-n2cccc2)ccc1O,inactive
9,Cc1c(Cl)cccc1Nc1n[nH]c(=S)s1,inactive
10,Cc1ccc[n+](CC(=O)Nc2ccc(N(C)C)cc2)c1,inactive
11,Cc1ccc2nc(/N=C(\N)NC(=O)N3c4ccccc4Sc4ccccc43)nc(C)c2c1,inactive
12,CCOC(=O)C1=C(C)Nc2ccccc2S1,inactive
13,COc1ccc2nc(/N=C(\N)NC(=O)N3c4ccccc4Sc4ccccc43)nc(C)c2c1,inactive
14,Cc1cc2nc(/N=C(\N)NC(=O)N3c4ccccc4Sc4ccccc43)nc(C)c2cc1C,inactive
15,CC1(C)CC(NC(=O)N2c3ccccc3Sc3ccccc32)CC(C)(C)N1,inactive
16,Cc1nc(/N=C(\N)NC(=O)N2c3ccccc3Sc3ccccc32)nc2ccccc12,inactive
17,O=C(NC1CCN(C(=O)N2c3ccccc3Sc3ccccc32)CC1)c1ccccc1F,inactive
18,Cc1ccc2c(C)nc(/N=C(\N)NC(=O)N3c4ccccc4Sc4ccccc43)nc2c1,inactive
19,CN(CC(=O)NCc1ccccc1)Cc1cccc(F)c1,inactive
20,O=C(CSc1nnc(C2CC2)n1C1CC1)N1CCN(c2ccc(O)cc2)CC1,inactive
21,CC1(C)OC(=O)C(=NNc2ccc(O)cc2)C(=O)O1,inactive
22,Cc1cc(-c2cc(C)c(N)cc2C)c(C)cc1N,inactive
